From PubChem BioAssay AID2685 (National Center for Advancing Translational Sciences (NCATS), 2010)
Screen size: about 320,000 compounds; about 2,100 (0.66%) were called active. Another 53% or so got no clear call; they are omitted. Calls come from the whole dose curve; as a rule, active = well fitted inhibition curve with a large enough effect in the signal ratio, with a control signal flat (not every such curve was filed as active); inconclusive = small, poorly fitted or top-dose-only effect, or effect the other way, or a change in a side signal; inactive = flat fitted curve, though single readings scatter; the % refers to the signal ratio. Only a selection was taken, and actives are over-represented in it overall.

Experiment: qHTS Assay for Lipid Storage Modulators in Drosophila S3 Cells;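 for cell number change: cells counted by Cell Tracker Red CMTPX staining in the red channel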; for lipid storage change, negative = inhibition: % is set by controls: 0 for no effect and ±100 for the full control effect
Details: BODIPY lipid droplet fluorescence, 18-24 h, cells fed with added oleic acid; cell number change: measured here: cell count max response; series mostly up to 46.1 µM; lipid storage change, negative = inhibition: at the top concentration
In short: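 Drosophila S3 cells loaded with oleic acid (400 uM, as added) and compounds at several concentrations; lipid droplets imaged by 488-nm laser-scanning cytometry, 500–530 nm intensity and object ratio to cell channel. Percent activity normalized to 20 uM Triacsin C.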
Potency is the fitted concentration of half-maximal effect.

| SMILES | outcome | cell number change | lipid storage change, negative = inhibition | Potency |
| --- | --- | --- | --- | --- |
| C(=N\Nc1nc2ccccc2[nH]1)/c1ccccc1 | inactive | -28.7% |  |  |
| Cc1cccc(-c2ccc3ncnc(NCc4cc(C)cs4)c3c2)c1 |  | 8.79% | -4.08% (inactive) |  |
| CC(C)Oc1ccc(N2CC(C(=O)Nc3ccc(N4CCOCC4)cc3)CC2=O)cc1 (stereo unspecified) |  | 15.2% | 7.42% (inactive) |  |
| CCc1ccc(N2CC(C(=O)Nc3nc4ccc(S(C)(=O)=O)cc4s3)CC2=O)cc1 (stereo unspecified) |  | -21.1% |  | 2.31 µM (active) |
| CN(C)c1ccc(/C=C/C(=O)c2cc(Cl)ccc2O)cc1 |  | -22.6% |  | 4.11 µM (active) |
| Nc1nc2ccc(C(=O)Nc3ccccc3)cc2s1 |  | -10.8% | 11.7% (inactive) |  |
| CCCCC(CC)C(=O)Oc1ccc(O)c(C(C)(C)C)c1 (stereo unspecified) |  | -29.2% |  | 25.9 µM (active) |
| CCc1ccc(-n2c(C)cc(/C=N/NC(=O)OC)c2C)cc1 |  | -6.79% | 7.36% (inactive) |  |
| c1ccc(CCNCC2COc3ccccc3O2)cc1 (stereo unspecified) |  | 16.7% | 7.04% (inactive) |  |
| Cc1ccc(S(=O)(=O)NCc2ccco2)cc1C |  | -8.6% |  | 10.3 µM (active) |
| O=C(NCCc1c[nH]c2ccccc12)C(=O)NCC(c1ccco1)N1CCN(c2ccccc2)CC1 (stereo unspecified) |  | -12.5% | 20.1% (inactive) |  |
| COC(=O)CSc1nc(N2CCOCC2)c2c(c1C#N)CC(C)(C)N(C)C2 | inactive | 15.3% |  |  |
| CCc1ccc(NC(=O)CN(N=Nc2nonc2C)c2nonc2C)cc1 |  |  | 0.106% (inactive) |  |
| O=C(Nc1ccccc1F)Nc1ccc([N+](=O)[O-])cc1Cl |  | 6.06% | -3.39% (inactive) |  |
| COc1cc(S(=O)(=O)NCc2ccncc2)c(OC)cc1Br |  | 3.68% |  | 23.1 µM (active) |
| CN(C)S(=O)(=O)c1cccc(NC(=O)c2cncc(Br)c2)c1 |  |  | 8.64% (inactive) |  |
| CCCCNC(=O)CC1Nc2ccccc2NC1=O (stereo unspecified) | inactive |  |  |  |
| O=C(NCc1ccccn1)C1CCN(S(=O)(=O)c2cnc[nH]2)CC1 | inactive | -2.16% |  |  |
| O=C(/C=C/c1cn(-c2ccccc2)nc1-c1cccnc1)N1CCCC1 |  | -19.7% | -13% (inactive) |  |
| N#C/C(=N\Nc1ccc(F)cc1)C(=N)N1CCCCCC1 | inactive | 0.927% |  |  |
| CCC1C(=O)N=C(SCC(=O)Nc2ccccc2)NC1=O (stereo unspecified) |  | 7.84% | 5.42% (inactive) |  |
| COc1ccc(NC(=O)C2CCN(S(=O)(=O)c3ccc4c(c3)NC(=O)C(C)S4)CC2)cc1 (stereo unspecified) | inactive | 2.12% |  |  |
| O=C(NCc1ccco1)C1CCCN1C(=O)Nc1ccc(Br)cc1 (stereo unspecified) |  | 13.3% |  | 7.31 µM (active) |
| COc1ccc(-n2ncc3c2CC(C)(C)CC3NC(=O)c2ccnn2C)cc1 (stereo unspecified) |  | -19.1% |  | 14.6 µM (active) |

| SMILES | outcome | cell number change | lipid storage change, negative = inhibition | Potency |
| --- | --- | --- | --- | --- |
| CS(=O)(=O)N1N=C(c2ccccc2)CC1c1cccs1 (stereo unspecified) | inactive | -4.84% |  |  |
| CC(C)(C)NC(=O)NC12CC3CC(CC(C3)C1)C2 |  | 0.331% | 7.75% (inactive) |  |
| COc1ccc(N2CCN(C(=O)CSc3ccc(C)cc3)CC2)cc1 |  | 6.76% | -0.457% (inactive) |  |
| O=C(CCC(=O)N1CCCC1)Nc1nnc(C(F)(F)F)s1 |  | 11.1% | 18.1% (inactive) |  |
| COc1cccc(CNC(=O)N[C@@H](C)C(=O)O)c1 |  | 1.68% | -15.6% (inactive) |  |
| COc1ccc(-n2cc(CN(C)C(C)c3ccncn3)c(-c3cccc(F)c3)n2)cc1 (stereo unspecified) |  | -0.848% | 10.9% (inactive) |  |
| CCN(CC)CCCNC(=O)c1cn(CC)c2cc(N3CCN(C(=O)c4ccco4)CC3)c(F)cc2c1=O | inactive | 3.82% |  |  |
| Cc1c(C(=O)N(Cc2ccccc2)C2CCS(=O)(=O)C2)oc2ccccc12 (stereo unspecified) | inactive | 19% |  |  |
| Cc1cccc(N(C)S(=O)(=O)c2ccc3[nH]c(=O)c(=O)[nH]c3c2)c1 |  | -11.4% | -8.22% (inactive) |  |
| CCOc1ccc(NS(=O)(=O)c2ccc(C(=O)N3CC(C)OC(C)C3)cc2)cc1 (stereo unspecified) |  | -12.2% |  | 25.9 µM (active) |
| O=C(NCc1ccc(Cl)cc1)N1CCN(S(=O)(=O)c2ccccc2)CC1 |  | 17.1% | -6.54% (inactive) |  |
| COc1ccc(NC(=O)c2ccc(C(=O)Nc3ccc(OC)cc3OC)cc2)c(OC)c1 |  | 1.2% | -1.09% (inactive) |  |
| COc1ccc(-c2cc(C(=O)N3CCN(c4ncccn4)CC3)c3ccccc3n2)c(OC)c1 |  |  | -1.54% (inactive) |  |
| Cc1ccc(NS(=O)(=O)c2ccc(C(=O)NCc3ccccn3)cc2)cc1 | inactive | 0.232% |  |  |
| CCC(C)(C)NC(=O)CN(C(=O)c1csnn1)c1cccc2c1CCCC2 |  | -10.5% | -4.03% (inactive) |  |
| CC(Oc1ccc(-c2ccccc2)cc1)C(=O)N1CCOCC1 (stereo unspecified) |  | 17.9% |  | 2.91 µM (active) |
| CN1CCN(S(=O)(=O)c2csc(C(N)=O)c2)CC1 | inactive |  |  |  |
| CCOC(=O)c1c(NC(=O)CSc2nnc(C)c(=O)[nH]2)sc(C)c1-c1ccc(C)cc1 | inactive | 18.2% |  |  |
| O=C(COc1ccc(-c2ccccc2)cc1)NNC(=O)Nc1ccc(F)cc1F | inactive |  |  |  |
| CCCCN(C(=O)c1ccc(NC2CC2)c([N+](=O)[O-])c1)c1c(N)n(CCCC)c(=O)[nH]c1=O | inactive |  |  |  |
| Cc1cccc2c(C(=O)O)c3c(nc12)CCCCC3 |  | -17% |  | 18.4 µM (active) |
| CCn1c(=N)c(S(=O)(=O)c2ccc(C)cc2)cc2c(=O)n3ccccc3nc21 |  | 11.4% | 16.3% (inactive) |  |
| CCOCCCn1c(SCc2nc3ccccc3s2)nc2ccccc2c1=O |  | -21.8% |  | 3.66 µM (active) |
| CNC(=O)C1CC(=O)N(c2ccc(F)c(Cl)c2)C1 (stereo unspecified) |  | 9.35% | 13.9% (inactive) |  |

| SMILES | outcome | cell number change | lipid storage change, negative = inhibition | Potency |
| --- | --- | --- | --- | --- |
| CCOc1ccc(S(=O)(=O)Nc2nc3ccccc3nc2-n2ccc(=NC(=O)c3ccccc3C)cc2)cc1 |  | -0.599% | -19.1% (inactive) |  |
| CC1CCC(NCCNC(=O)c2ccco2)CC1 (stereo unspecified) |  | 15.3% |  | 0.82 µM (active) |
| N#C/C(=C/c1ccc(OCc2ccc(C(=O)O)cc2)cc1)C(=O)Nc1ccccc1 |  | 14.9% | 0.353% (inactive) |  |
| Cc1ccc(S(=O)(=O)CCc2nc3ccccc3s2)cc1 |  | -0.805% | 3.52% (inactive) |  |
| COc1ccc([N+](=O)[O-])cc1NC(=O)CSCc1ccccc1 | inactive | -5.97% |  |  |
| O=C(NCC1CCCCC1)c1cccc(S(=O)(=O)N2CCCC2)c1 |  | 3.1% | 6.69% (inactive) |  |
| Cc1ccc(C(=O)Nc2onc(C)c2C#N)cc1 | inactive |  |  |  |
| O=C(CN1C(=O)NC2(CCCC2)C1=O)OCCOc1ccc(Cl)cc1Cl | inactive |  |  |  |
| COc1ccc(NC(=S)NNC(=O)CNc2ccc(Cl)cc2)cc1 |  |  | 18% (inactive) |  |
| S=c1[nH]nc(COc2ccc3ccccc3c2)o1 |  | -7.51% | 7.14% (inactive) |  |
| Cc1ccc(C(=O)OCC(=O)NCCC2=CCCCC2)cc1N |  |  | 1.1% (inactive) |  |
| CCOC(=O)c1cc(-c2ccccc2)nn1Cc1cc(C)no1 |  | -24% | -32.4% (inactive) |  |
| COc1cccc(NC(=O)C2C3C=CC4(O3)C2C(=O)N(CCCN2CCCC(C)C2)C4C(=O)NC2CCCCC2C)c1 (stereo unspecified) | inactive | -4.5% |  |  |
| COc1cc(C(=O)OCC(=O)N2CCC(Cc3ccccc3)CC2)cc(OC)c1OC | inactive |  |  |  |
| O=C(O)CCCCCN1C(=O)/C(=C/c2ccncc2)SC1=S |  | 8.67% | -21.5% (inactive) |  |
| O=C(Nc1ccccc1)c1ccc(CN2CCc3ccccc3C2)cc1 |  | 7.26% | -0.669% (inactive) |  |
| O=C(O)C1CCCCC1C(=O)NCCc1cccc(Cl)c1 (stereo unspecified) |  | -1.17% | -11.6% (inactive) |  |
| COc1ccc([C@H]2CC(=O)C=C(c3ccc4c(c3)OCO4)C2)cc1 |  | 2.65% | -9.07% (inactive) |  |
| COCCNC(=O)Cn1nc(C(F)(F)F)c(Cl)c1C |  | -6.82% | -2.82% (inactive) |  |
| O=C1C=C(NCCN2CCOCC2)C(=O)c2cnccc21 |  | -9.98% |  | 11.6 µM (active) |
| O=C(Nc1cccc(NC(=O)c2cccc(F)c2)n1)c1cccc(F)c1 |  |  |  | 6.51 µM (active) |
| Cc1ccc(S(=O)(=O)N2CCN(C3CCN(Cc4ccccc4)CC3)CC2)cc1 | inactive | -12.2% |  |  |
| COc1cc(C=O)ccc1OCC(=O)Nc1ccccc1N1CCOCC1 |  | -24.3% |  | 2.59 µM (active) |
| CCS(=O)(=O)N1CCCC(C(=O)NCCc2ccccc2)C1 (stereo unspecified) |  | -14.3% |  | 25.9 µM (active) |

| SMILES | outcome | cell number change | lipid storage change, negative = inhibition | Potency |
| --- | --- | --- | --- | --- |
| COC(=O)CCn1[nH]c(=O)c2ccccc2c1=O |  | -3.6% | 19.6% (inactive) |  |
| CCCCc1ccc(CC(=O)Nc2cc(S(=O)(=O)N3CCOCC3)ccc2O)cc1 |  | -16.2% |  | 20.6 µM (active) |
| O=C(c1cccc([N+](=O)[O-])c1)N1CCN(c2cccc(Cl)c2)CC1 |  |  | 19.9% (inactive) |  |
| COc1cccc(/C=C/C(=O)OCC(=O)Nc2cc(C(F)(F)F)ccc2Cl)c1 |  | 1.22% | 12.8% (inactive) |  |
| COc1ccc(NC(C)=O)cc1NC(=O)c1ccc(Cl)cc1 |  | 11.7% | 0.28% (inactive) |  |
| Cn1cc(C(=O)N/N=C/c2c(O)ccc3ccccc23)ccc1=O |  | -26.3% | 17% (inactive) |  |
| O=C(N/N=C/c1ccccn1)c1cc(-c2ccncc2)nc2ccccc12 | inactive | 0.674% |  |  |
| Cc1ccc(CSc2ncnc3c2cnn3-c2ccc(C)cc2)cc1 | inactive | -6.49% |  |  |
| O=C(NN1CCOCC1)c1cccc(Cl)c1 |  | 14.2% | -1.82% (inactive) |  |
| O=C(NCCN1C(=O)S/C(=C\c2ccc(Cl)c([N+](=O)[O-])c2)C1=O)C1=COCCO1 |  | 12.4% | -27.2% (inactive) |  |
| COc1ccc(-n2nnnc2SCC(=O)NNC(=O)c2ccc([N+](=O)[O-])cc2)cc1 |  | 9.64% | 14.8% (inactive) |  |
| COc1ccc(/C=C/C(=O)c2ccc([N+](=O)[O-])o2)cc1 |  | 5.86% | -7.12% (inactive) |  |
| Cc1c(C)c2ccc(OC(C)C(=O)N3CC[C@@]4(O)CCCC[C@H]4C3)c(C)c2oc1=O (stereo partly specified) |  | -28.5% |  | 5.8 µM (active) |
| O=C(Nc1cccc(Cl)c1)c1cc2c(=O)n3ccccc3nc2s1 |  | 1.29% | -9.52% (inactive) |  |
| Cc1nnc2c(NCCc3ccccc3)nc3ccccc3n12 | inactive | 6.11% |  |  |
| CCOc1ccccc1N=NC1C(=O)N(C(N)=S)N=C1C (stereo unspecified) |  | -0.35% | -2.42% (inactive) |  |
| CCn1c(SCc2cc(=O)n3ccsc3n2)nc2ccccc21 |  | 0.881% | 4.55% (inactive) |  |
| Cc1nnsc1C(=O)NC1CCCc2c1cnn2-c1ccccc1F (stereo unspecified) |  |  |  | 4.11 µM (active) |
| COC(=O)c1ccc(-c2ccc(/C=N/N3C(=O)C4C5C=CC(CC5)C4C3=O)o2)cc1 (stereo unspecified) |  | 10.1% | -0.618% (inactive) |  |
| CC1CCN(CCCCOc2ccccc2F)CC1 | inactive | 12.3% |  |  |
| COc1ccc(C(=O)/C=C/c2ccccc2)c(OC)c1 |  | 16.5% | -0.419% (inactive) |  |
